# A selection: hits, their analogues and other compounds. The true share with any hit is near 3.3%.
# Arbovirus inh = arbovirus infection inhibition; arbovirus infection cell-based antiviral screen; inhibition, % at 10 µM; actives 0.37% (n = 200,000); in the data active means inhibition above about 30%
# WT yeast gro inh = growth inhibition of WT yeast, mitochondrial fusion screen. AID 1362. mitochondrial fusion phenotypic screen, WT strain. inhibition, % at 10 µM. actives 2.1% (n = 190,000); in the data active means inhibition above about 58%; tested in S. cerevisiae
# PERK inh = human PERK inhibition, primary cell-based screen | actives 0.17% (n = 220,000) | inhibition, % at 5.6 µM | CHO PERK-DD fusion, SEAP luminescence translation reporter | Q9NZJ5;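 active means inhibition above the mean inhibition of all tested compounds plus 3 SD, set separately per screening campaign, cut at about 2.9% in these data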;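 further: PERK kinase domain activated by AP20187 dimerizer at 100 nM; 0% = DMSO with dimerizer and 100% = rapamycin at 8.4 µM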
# ROMK primary = modulators of human ROMK potassium channel | Tet-inducible ROMK, thallium flux fluorescence; actives lie on both sides | B-score at 10 µM | actives 2% (n = 130,000) | AID 1918;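 active means signal ratio slope over the read window, or its plate-corrected B-score, at least 3 SD from the plate mean, either direction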;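 further: B-score of the F/F0 ratio slope over 7 to 12 s after thallium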
# Target sequence (P48048 whole entry, looked up): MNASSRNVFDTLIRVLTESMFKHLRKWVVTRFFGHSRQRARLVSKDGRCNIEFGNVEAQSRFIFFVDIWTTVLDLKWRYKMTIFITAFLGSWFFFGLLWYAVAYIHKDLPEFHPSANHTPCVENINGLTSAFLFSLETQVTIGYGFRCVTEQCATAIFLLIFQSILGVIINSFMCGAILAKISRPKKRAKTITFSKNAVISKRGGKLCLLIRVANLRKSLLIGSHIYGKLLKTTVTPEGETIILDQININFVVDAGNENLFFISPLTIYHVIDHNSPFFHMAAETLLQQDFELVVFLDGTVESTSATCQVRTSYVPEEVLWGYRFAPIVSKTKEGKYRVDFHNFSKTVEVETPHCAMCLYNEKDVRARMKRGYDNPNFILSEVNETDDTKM
# Starred values were filed as active, the others as inactive; / = not tested or not shown.
SMILES,Arbovirus inh,WT yeast gro inh,PERK inh,ROMK primary
CCN=c1scc(C)n1/N=C/c1ccc(O)c(O)c1O,3,4,2,/
Cc1ccc(S(=O)(=O)NNC(=O)c2sc(=S)n(C)c2C)cc1,-2,-6,1,0.27
C=CCc1cccc(/C=N/NC(=O)CNc2cccc3ccccc23)c1O,-31,62*,0,0.9
O=C(Nc1cc(Cl)cc(Cl)c1)C(c1ccccc1)N1CCCCC1 (centres undefined),16,66*,-1,-0.52
CC(C)Oc1nc(-c2ccc(Cl)cc2)nc2ccccc12,/,/,2,0.9
CCOC(=O)c1c(-c2ccc(C)c(C)c2)csc1NC(=O)C1CC=CCC1C(=O)O (centres undefined),41*,-4,0,0.15
COc1ccccc1-n1cnnc1SCc1csc(-c2ccccc2)n1,14,3,-1,0.078
CSc1ccccc1NC(=S)N/N=C/c1cccn1Cc1cccc(C)c1,0,63*,0,0.24
CC(=O)N[C@@H](C)C(=O)N1CCN(S(=O)(=O)c2ccc(Cl)cc2)CC1,1,-12,1,0.41
CC(C)CN1CCC(CNC(=O)CCc2nnc(Cc3c[nH]c4ccccc34)o2)CC1,0,-14,1,0.0085
COc1ccccc1-c1cc(C(F)(F)F)nc(S(=O)(=O)CCCC(=O)NC(C)C)n1,-34,8,1,-1.2
COc1cccc(-c2c[nH]c(=O)[nH]c2=O)c1,1,-8,1,/
CCCOc1ccc(C2C(C(=O)c3ccco3)=C(O)C(=O)N2CCN2CCOCC2)cc1OC (centres undefined),1,58*,0,0.22
O=C(NCc1cccnc1)/C(=C\c1ccc(-c2ccc(Br)cc2)o1)S(=O)(=O)c1ccccc1,-44,42,-1,/
Cn1cc(Cl)c(-c2n[nH]c(=S)n2-c2ccccc2)n1,4,-28,3.3*,-0.35
CC1=C(C#N)C(=O)N(C2CCS(=O)(=O)C2)C(=O)/C1=C\c1ccco1 (centres undefined),/,/,1,-2.9*
CN1C=CC=C/C1=C1\SC(=S)N(CC(=O)O)C1=O,-3,-9,1,0.49
CCNC(=O)Nc1ccccc1C(=O)OC,-1,-10,1,-0.27
Cn1c(=O)c2c(ncn2CC(=O)Nc2ccc(Cl)cc2Cl)n(C)c1=O,-6,0,-1,/
COc1ccc(NC(=S)N/N=C/c2cccn2Cc2ccc(F)cc2Cl)cc1,-2,39,2,1.3*
Cc1ccc(O)c(-c2cc(-c3ccccc3[N+](=O)[O-])[nH]n2)c1,12,58,1,/
Cc1cccc(N2CCN(C(=O)C34CC5CC(CC(C5)C3)C4)CC2)c1C,-24,88*,1,0.89
CN1C(=O)c2ccccc2Sc2ccc(NC(=O)N3CCCC3)cc21,-10,79*,-1,/
O=C(Nc1ccc(Cl)cc1)NC1CCCCC1Cc1ccco1 (centres undefined),-23,75*,1,/
O=S(=O)(NCc1ccc(Cl)cc1)c1cccc2cccnc12,/,/,1,0.95
SMILES,Arbovirus inh,WT yeast gro inh,PERK inh,ROMK primary
CC1=C(C(=O)OC(C)C)C(c2ccco2)NC(=O)N1 (centres undefined),7,7,1,/
Nc1ccc2nc(CN3CCOCC3)[nH]c2c1,4,66*,1,0.93
O=C(CSc1nnc2scc(-c3ccccc3)n12)Nc1ccc2c(c1)OCCO2,8,73*,-1,/
Clc1cccc(COn2c(-c3ccc(Cl)cc3Cl)nc3ncccc32)c1,-20,67*,-2,1.5
O=C(CCSc1ccccc1)NCCSCc1ccccc1,-5,-1,1,/
CCCn1c2c(c(O)c(C(=O)Nc3nccs3)c1=O)CCCC2,-5,76*,0,/
C=CC[n+]1ccc(/C=C2\C=Cc3cc(C)ccc3N2CC)c2ccccc21,-22,87*,1,-1.4
CCc1ccc(/C=N/NC(=O)c2cc(C3CC3)nc3ccccc23)s1,-8,12,-2,3.2*
CSc1sc(C(=O)Nc2ccc(F)cc2F)c2c1C=CCC2,/,/,-1,0.58
CNC(=S)N1N=C(c2ccc(C)cc2)CC1c1ccc(Br)cc1 (centres undefined),-10,58*,-1,-0.19
CCCCCCCCNC(CO)(CO)CO,/,/,1,/
Cc1ccccc1NC(=O)c1ccc(NS(=O)(=O)c2cc(C(C)(C)C)cc(C)c2C)cc1,11,1,0,/
O=c1[nH][nH]c(-c2ccccc2)c1C=Nc1ccccc1,2,80*,1,/
CNc1oc(-c2ccc(Cl)cc2)nc1C#N,2,2,-1,0.14
O=C(Nc1nc(-c2cccs2)cs1)c1cc2ccccc2oc1=O,-6,-6,1,1.6*
